{"source": "PubChem BioAssay AID1910", "about": "(Broad Institute, 2009)", "note": "In all, about 300,000 compounds went through this assay and about 950 (0.32%) were called active.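 The calls were made as follows: active = mean activation of at least 10% of the iron chelator positive control signal, with at least half of replicates also reaching 10%; inconclusive = mean and replicate majority disagree about reaching 10%; inactive = mean and most replicates under 10%.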 What follows is part of a selection rich in actives, with near analogues and random picks from the rest.", "data": [{"assay": "hypoxia response element reporter activation – cell-based, U2OS HRE-luciferase, luminescence, primary screen (AID 1910)", "settings": "stronger effect = higher value, screened at 7.5 µM (by protocol), normalized: DMSO 0%, desferrioxamine 100%", "values": [{"smiles": "O=C(N[C@@H](Cc1ccccc1)C(=O)OCc1ccccc1)c1nc[nH]c1C(=O)NC1CCNCC1", "activation": "1.06% (inactive)"}, {"smiles": "COc1ccc(Cl)cc1NC(=O)CN(C)C(=O)c1cc(-c2cccs2)nn1-c1ccccc1", "activation": "1.06% (inactive)"}, {"smiles": "Cc1cc(C)c(C)c(S(=O)(=O)Nc2cccnc2)c1C", "activation": "-0.0811% (inactive)"}, {"smiles": "Nc1ccc(C(=O)Nc2ccccc2N)cc1", "activation": "23.2% (active)"}, {"smiles": "COc1cc(CN2CCC(C(N)=O)CC2)ccc1OCc1ccccc1", "activation": "5.51% (inactive)"}, {"smiles": "Cn1cnc2c1c(=O)n(Cc1ccccc1C#N)c(=O)n2C", "activation": "-28% (inactive)"}, {"smiles": "COc1cccc(-c2ccc(C#N)c(SCC(=O)NCCc3ccc(Cl)cc3)n2)c1", "activation": "-0.149% (inactive)"}, {"smiles": "COc1ccccc1C(=O)Nc1ccc(NC(=O)c2ccco2)c(C)c1", "activation": "0.062% (inactive)"}, {"smiles": "COc1ccc(O)c(/C=N/N=C/c2cccc([N+](=O)[O-])c2)c1", "activation": "-2.34% (inactive)"}, {"smiles": "O=S(=O)(NCCCc1ccccc1)c1ccc(Br)cc1", "activation": "-0.382% (inactive)"}, {"smiles": "C/C(=N\\NC(N)=S)c1cccnc1", "activation": "-0.0419% (inactive)"}, {"smiles": "CCOc1ccccc1OCC(=O)Nc1ccccc1C(=O)NC1CC1", "activation": "0.735% (inactive)"}, {"smiles": "O=[N+]([O-])c1ccc(O)c(/C=N/Nc2ccccc2[N+](=O)[O-])c1", "activation": "1.42% (inactive)"}, {"smiles": "CCOc1ccc(N(CC(=O)OC)S(=O)(=O)c2c(C)noc2C)cc1", "activation": "-0.196% (inactive)"}, {"smiles": "C=CCOc1ccc(/C=C/C(=O)OCC(=O)NC(C)c2ccc(F)cc2)cc1", "note": "(stereo not given)", "activation": "-1.98% (inactive)"}, {"smiles": "Cc1c(Cl)c([N+](=O)[O-])nn1Cc1ccc(C(=O)N/N=C\\c2cc(Cl)ccc2O)o1", "activation": "49.6% (active)"}, {"smiles": "CCN(CC)c1ccc(/C=N/NC(=O)c2cnccn2)c(O)c1", "activation": "95.3% (active)"}, {"smiles": "O=C(Nc1ccc(N2CCCC2=O)cc1)c1cncc(Br)c1", "activation": "1.53% (inactive)"}, {"smiles": "CN(C)CCNC(=O)c1[nH]nc2c1CCc1ccccc1-2", "activation": "2.68% (inactive)"}, {"smiles": "COc1cc(N)c(Cl)cc1C(=O)OCC(=O)c1ccc2c(c1)NC(=O)CO2", "activation": "0.0757% (inactive)"}, {"smiles": "C/C(=N\\NC(=O)c1ccccc1F)c1ccccn1", "activation": "1.74% (inactive)"}, {"smiles": "Nn1c(SCC(=O)NC2CCCC2)nnc1-c1ccccc1F", "activation": "-0.0397% (inactive)"}, {"smiles": "CC(C)N(c1ccccc1)c1ncnc(NCCC(=O)O)c1[N+](=O)[O-]", "activation": "173% (active)"}, {"smiles": "O=C(c1ccc(F)cc1)N1CCC(C(=O)N2CCN(S(=O)(=O)c3ccccc3Br)CC2)CC1", "activation": "1.51% (inactive)"}, {"smiles": "Cc1cc(C)nc(-n2ncc3c2CC(c2ccc(C(C)C)cc2)CC3=O)n1", "note": "(stereo not given)", "activation": "0.0559% (inactive)"}]}]}
